10 compounds from PubChem BioAssay can be followed below.

Results filed as inconclusive are left out. Activity calls are given as the source filed them. Unless noted, no stated cut-off is given here; in the data, active means inhibition above about 30%; inactive means the rest.

Assay [1] in a line: reducers of endogenous Her2 protein level, primary screen, SKBR3 breast tumor cells, AlphaScreen, ATP viability (AID 461;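 active means Her2 level under about 52% in both replicate screens, with viability over 70% of control, limit read from the data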;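 on Her2 level: lower value means less Her2 protein in the cells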;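 on viability: percent of carrier control wells set as 100% viability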). As to conditions: 18-24 h, measured here: SKBR3 viability, ATP luminescence, at 10 µM.
Assay [2] addresses Receptor tyrosine-protein kinase erbB-2 (Homo sapiens) (UniProt P04626). The assay is described as above. The note with it: 18-24 h, at 10 µM, stronger effect = lower value.
A short description of assay [3]: SK-BR-3 cell growth inhibitors, pilot screen, 24 h, human (AID 572;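 active means viability at or below 10% of carrier control in both of two separate runs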;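 further: compound exposure lasted between 18 and 24 h rather than exactly 24 h; 100% = carrier-treated control wells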). As to conditions: SK-BR-3 viability, CellTiter-Glo luminescence, at 10 µM, stronger effect = lower value.
Assay [4] can be described thus: HUVEC growth inhibition – cell-based, human, primary screen (AID 575;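 active means viability at or below 30% in both replicate assays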;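 further: 100% = median of untreated cell wells with 0.1% DMSO on each plate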). The note with it: HUVEC proliferation, CellTiter-Glo luminescence, 72 h; at 10 µM; stronger effect = lower value.
The nature of assay [5]: growth inhibitors of H69AR lung tumor, primary screen, human, duplicate replicates (AID 580;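 active means viability at or under a set limit in both replicates, limit being median viability minus 3 SD, cut at about 48% in these data, passing the limit was not always enough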;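 further: 100% = mean luminescence of untreated wells and 0% = no signal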). The note with it: H69AR lung tumor cells viability, ATP luminescence, 72 h; at 10 µM; stronger effect = lower value.
Assay [6] is described as follows: reversal of MRP1-mediated doxorubicin resistance, pilot screen, H69AR cells, doxorubicin co-treatment (AID 601;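 active means viability loss from added drug above about 55%, and viability with drug at most 40%, in both replicates, limit read from the data, passing the limit was not always enough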). The note with it: CellTiter-Glo, 72 h, at 10 µM; for differential viability (reversal): stronger effect = higher value.
A short description of assay [7]: 384-well plate pilot, post-Golgi transport modulator project, inhibition of yeast transport mutant growth (AID 636; in the data active means inhibition above about 31%). As to conditions: absorbance 615 nm, about 18 h, stronger effect = higher value.
Assay [8] in a line: growth suppression of yeast trafficking mutant, preliminary HTS, modulators of trafficking downstream of Golgi apparatus project, 1536-format plate, OD 615 nm (AID 637). The note with it: yeast transport mutant growth, absorbance 615 nm, 18 h; stronger effect = higher value.
The nature of assay [9]: OD615 S. cerevisiae growth inhibition, permissive medium, pilot counter-assay, permissive growth control for S. cerevisiae lifespan shortening project (AID 705;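 active means growth inhibition above 25% in both replicates, a cutoff set 3 SD above the mean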). The note with it: OD615, 24 h, at 10 µM, stronger effect = higher value.
Assay [10] can be described thus: Restrictive medium S. cerevisiae growth inhibition, OD615, pilot screen of yeast lifespan reduction project, restrictive growth control (AID 706;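 active means growth inhibition above a set limit, 3 SD over mean compound inhibition, in both replicates, cut at about 43% in these data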;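 further: modified DeaD lifespan yeast strain shifted to restrictive glucose medium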). The note with it: OD615, 48 h, at 10 µM, stronger effect = higher value.
Assay [11] is described as follows: viability gain of MRP-1-high H69AR cells under doxorubicin, pilot screen, MRP-1 activator project, CellTiter-Glo, duplicate (AID 807;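 active means viability increase at or above a cutoff of the median across tested compounds plus 3 SD, cut at about 8.5% in these data, passing the limit was not always enough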;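 further: compound pretreatment 18-22 h then 72 h combined with doxorubicin; 0% = doxorubicin alone and 100% = vehicle without doxorubicin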). The note with it: H69AR viability with doxorubicin, CellTiter-Glo luminescence; at 10 µM; stronger effect = higher value.
Assay [12] in a line: growth suppression of beta-catenin knockout HCT116, pilot screen, human colon tumor cells (AID 823;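 active means cell viability at or below a set limit in both duplicate runs, the limit being the all-compound median minus 4 SD, cut at about 23% in these data, passing the limit was not always enough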;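 further: 0% = wells killed by 20 µM Hyamine and 100% = untreated DMSO cell wells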). As to conditions: CellTiter-Glo, 60 h, at 10 µM, stronger effect = lower value.
Assay [13] in a line: growth suppression of PTEN-deleted HCT116, pilot screen, cell-based, HCT116 clonal line, CellTiter-Glo (AID 824;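 active means viability at or below 27.92% in each of two runs, the all-compound median minus 4 SD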;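 further: 0% = 20 µM Hyamine control and 100% = vehicle cell control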). As to conditions: 60 h, at 10 µM, stronger effect = lower value.
The nature of assay [14]: inhibitors of the yeast RAM network, pilot screen, dse1pr::URA3 reporter, 5-FOA selection (AID 869;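 active means inhibition over a set limit, the all-compound mean plus 3 SD, in both replicate runs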;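 further: 0% = DMSO wells with no growth and 100% = 10 µM 1-NA-PP1 with full growth; RAM network block rescues cells from 5-FOA so hits raise OD615 growth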). The note with it: S. cerevisiae dse1pr::URA3 5-FOA growth, OD615, 2 d; at 10 µM; stronger effect = higher value; strain carries analog-sensitive mutant Cbk1 kinase.
Assay [15] in a line: RAM signaling pathway blockade in yeast – S. cerevisiae, Pdr1DBD-CYC8 efflux-inhibited sensitized strain, primary screen (AID 1298;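 active means RAM network inhibition above 8.4% in each of two replicates, 3 SD over the compound average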;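 further: 0% = DMSO untreated cells without growth and 100% = 10 µM 1-NA-PP1 full growth; higher means more yeast growth rescued from 5-FOA killing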). The note with it: S. cerevisiae cbk1-as DSE1-URA3 strain, 5-FOA growth OD615, 2 d; at 50 µM; stronger effect = higher value.
The mark [16] stands for this setting: H69AR cells + 2 uM doxorubicin, measured here: viability with 2 uM doxorubicin, stronger effect = lower value.
The mark [17] stands for this setting: H69AR cells, compound alone cytotoxicity.

Chain of Receptor tyrosine-protein kinase erbB-2 (Homo sapiens) (P04626 whole entry, looked up): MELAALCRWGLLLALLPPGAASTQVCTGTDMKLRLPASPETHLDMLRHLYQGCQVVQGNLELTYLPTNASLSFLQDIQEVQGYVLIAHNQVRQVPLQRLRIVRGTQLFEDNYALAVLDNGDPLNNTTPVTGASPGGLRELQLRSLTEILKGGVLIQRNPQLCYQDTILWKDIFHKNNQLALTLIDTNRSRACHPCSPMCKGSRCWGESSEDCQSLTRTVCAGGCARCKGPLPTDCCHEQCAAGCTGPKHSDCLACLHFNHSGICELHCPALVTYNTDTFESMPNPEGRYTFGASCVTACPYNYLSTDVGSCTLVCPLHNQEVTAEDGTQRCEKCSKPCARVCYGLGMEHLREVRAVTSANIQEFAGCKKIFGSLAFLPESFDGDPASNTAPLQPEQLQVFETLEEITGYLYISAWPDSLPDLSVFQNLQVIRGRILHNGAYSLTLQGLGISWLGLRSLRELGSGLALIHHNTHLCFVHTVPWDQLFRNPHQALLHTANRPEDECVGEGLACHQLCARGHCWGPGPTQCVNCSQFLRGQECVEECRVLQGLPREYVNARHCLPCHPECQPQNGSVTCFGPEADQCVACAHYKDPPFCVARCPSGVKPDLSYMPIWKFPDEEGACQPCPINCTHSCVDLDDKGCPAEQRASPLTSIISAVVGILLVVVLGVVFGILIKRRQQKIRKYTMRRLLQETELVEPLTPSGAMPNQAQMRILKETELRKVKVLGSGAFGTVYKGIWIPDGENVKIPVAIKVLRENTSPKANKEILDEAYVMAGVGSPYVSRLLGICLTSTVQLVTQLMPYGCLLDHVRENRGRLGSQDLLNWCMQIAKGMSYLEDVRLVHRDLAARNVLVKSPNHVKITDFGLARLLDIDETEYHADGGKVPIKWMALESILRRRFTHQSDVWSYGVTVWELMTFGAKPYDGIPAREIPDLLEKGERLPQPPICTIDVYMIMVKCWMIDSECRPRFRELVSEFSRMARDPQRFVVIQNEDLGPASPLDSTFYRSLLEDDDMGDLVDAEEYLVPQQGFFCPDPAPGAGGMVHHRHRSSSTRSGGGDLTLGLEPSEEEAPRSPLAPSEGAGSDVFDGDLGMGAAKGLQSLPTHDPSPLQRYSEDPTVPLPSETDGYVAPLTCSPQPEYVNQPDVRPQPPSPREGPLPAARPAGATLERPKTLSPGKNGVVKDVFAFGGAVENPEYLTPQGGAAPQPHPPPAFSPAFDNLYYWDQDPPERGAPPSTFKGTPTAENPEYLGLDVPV

For the compound `CCOC(=O)N1CCN(C(=O)CSc2nnc(COc3ccccc3)o2)CC1`, the viability is 92.5% in [1]; 92.5% (inactive) in [3]; 95.2% (inactive) in assay [4]; 97.2% (inactive) in [5]; 88.2% in [6] (setting [16]); 97.2% in assay [6] (setting [17]). For the same compound, the viability is 99.4% (inactive) in [12] and 100% (inactive) in [13]. In addition, the Her2 level in assay [2] is 89.5% (inactive). Further, the differential viability (reversal) in assay [6] (H69AR cells + 2 uM doxorubicin) is 9.01% (inactive). Further, the inhibition is 2.67% (inactive) in assay [7], -7.21% (inactive) in [8] and -0.34% (inactive) in assay [14]. Also, the values for the growth inhibition in assay [9] and in assay [10] were -8.08% (inactive) and 1.67% (inactive), respectively. Besides, the viability increase in [11] was 1.41% (inactive). Besides, the RAM network inhibition in assay [15] was 7.1% (inactive).
As for `Cc1cccc(NC(=O)Nc2cccc(C#N)c2)n1`, the viability in [1] was 100%; in [3], 100% (inactive); in assay [4], 63.2% (inactive); in assay [5], 84% (inactive); in assay [6] (setting [16]) it was 87.5%; in assay [6] (setting [17]), 84%. For the same compound, the viability in [12] was 43.5% (inactive); in assay [13] it was 46% (inactive). Also, the Her2 level in assay [2] was 66.5% (inactive). Also, in assay [6] (H69AR cells + 2 uM doxorubicin), the differential viability (reversal) is -3.47% (inactive). The inhibition was 0.38% (inactive) in assay [7], 3.67% (inactive) in assay [8] and 3.24% (inactive) in assay [14]. Also, the growth inhibition was -8.45% (inactive) in assay [9] and 0.81% (inactive) in assay [10]. Further, in [11], the viability increase was -4.03% (inactive). Moreover, the RAM network inhibition in assay [15] was 2.88% (inactive).
With `CCN(CC)C(=O)COC(=O)c1ccc(O)cc1`, the viability in [1] was 90.5%; in [3] it was 90.5% (inactive); in assay [4], 103% (inactive); in [5] it was 91.2% (inactive); in assay [6] (setting [16]), 96.7%; in [6] (setting [17]) it was 91.2%. Also, the viability is 95.6% (inactive) in assay [12] and 101% (inactive) in assay [13]. For the same compound, the Her2 level in assay [2] is 102% (inactive). Moreover, the differential viability (reversal) in assay [6] (H69AR cells + 2 uM doxorubicin) is -5.45% (inactive). Moreover, the inhibition is 1.73% (inactive) in assay [7], -5.97% (inactive) in assay [8] and 1.32% (inactive) in [14]. Moreover, the growth inhibition in assay [9] is -6.88% (inactive); in [10] it was -17.4% (inactive). The viability increase in [11] was 0.25% (inactive). In assay [15], the RAM network inhibition was -0.27% (inactive).
For `Cn1c(=O)c(=O)n(C)c2cc(S(=O)(=O)CCC(=O)N3CCOCC3)ccc21`, the viability was 88.5% in assay [1]; 88.5% (inactive) in assay [3]; 106% (inactive) in assay [4]; 95% (inactive) in [5]; 102% in assay [6] (setting [16]); 95% in assay [6] (setting [17]). The viability in assay [12] was 103% (inactive); in assay [13], 102% (inactive). Further, the Her2 level in assay [2] is 84% (inactive). Further, the differential viability (reversal) in assay [6] (H69AR cells + 2 uM doxorubicin) is -6.71% (inactive). In addition, the inhibition is -0.4% (inactive) in assay [7], 12.5% (inactive) in assay [8] and 0.99% (inactive) in assay [14]. Moreover, the growth inhibition in [9] was -2.16% (inactive); in assay [10], -4.52% (inactive). The viability increase in [11] was -2.26% (inactive). Further, the RAM network inhibition in assay [15] was 6.32% (inactive).
In the case of `Cc1nn(C(=O)c2ccc3c(c2)OCO3)c(N)c1-c1ccccc1`, the viability in assay [1] is 102%; in assay [3] it was 102% (inactive); in assay [4], 98.3% (inactive); in assay [5], 94.2% (inactive); in assay [6] (setting [16]), 84.5%; in assay [6] (setting [17]), 94.2%. For the same compound, the viability in assay [12] was 99.2% (inactive); in [13] it was 98.2% (inactive). Besides, the Her2 level in assay [2] was 95% (inactive). The differential viability (reversal) in [6] (H69AR cells + 2 uM doxorubicin) was 9.75% (inactive). The results for the inhibition in [7], in assay [8] and in assay [14] were -1.47% (inactive), 2.13% (inactive) and 0.585% (inactive), respectively. Besides, the growth inhibition is 3.15% (inactive) in assay [9] and 5.03% (inactive) in assay [10]. In addition, the viability increase in assay [11] is -2.76% (inactive). The RAM network inhibition in assay [15] is 1.02% (inactive).
Turning to `O=C(Nc1ccncc1)c1cccc(F)c1`, the viability was 103% in assay [1]; 103% (inactive) in [3]; 91.5% (inactive) in assay [4]; 92% (inactive) in [5]; 92% in [6] (setting [16]); 92% in [6] (setting [17]). Also, the viability was 98.4% (inactive) in assay [12] and 91.4% (inactive) in [13]. Moreover, in assay [2], the Her2 level is 130% (inactive). Further, the differential viability (reversal) in assay [6] (H69AR cells + 2 uM doxorubicin) is -0.005% (inactive). In addition, the inhibition was -3.08% (inactive) in assay [7], -2.33% (inactive) in [8] and -0.02% (inactive) in assay [14]. In addition, the growth inhibition was -5.12% (inactive) in assay [9] and 3.45% (inactive) in assay [10]. The viability increase in assay [11] is -1.19% (inactive). The RAM network inhibition in assay [15] was 2.86% (inactive).
On to `COc1ccc(C(=O)NCc2nc3ccccc3[nH]2)cc1OC`, for which the viability in assay [1] is 110%; in assay [3] it was 110% (inactive); in assay [4] it was 101% (inactive); in [5], 107% (inactive); in assay [6] (setting [16]), 90.2%; in assay [6] (setting [17]) it was 107%. For the same compound, the viability in [12] is 102% (inactive); in assay [13] it was 98.2% (inactive). In assay [2], the Her2 level is 115% (inactive). In addition, in assay [6] (H69AR cells + 2 uM doxorubicin), the differential viability (reversal) is 16.6% (inactive). Further, the inhibition is -3.6% (inactive) in [7], -6.67% (inactive) in [8] and 2.96% (inactive) in assay [14]. The growth inhibition in assay [9] is -9.82% (inactive); in assay [10], -15% (inactive). Besides, the viability increase in assay [11] is 0.84% (inactive). For the same compound, in assay [15], the RAM network inhibition was 6.63% (inactive).
With `O=C(CCN1C(=O)c2ccccc2C1=O)Nc1ccc(F)cc1`, the viability in assay [1] was 108%; in assay [3] it was 108% (inactive); in [4] it was 116% (inactive); in assay [5] it was 104% (inactive); in assay [6] (setting [16]) it was 90.6%; in [6] (setting [17]) it was 104%. The results for the viability in [12] and in assay [13] were 107% (inactive) and 110% (inactive), respectively. Moreover, in [2], the Her2 level is 76% (inactive). In [6] (H69AR cells + 2 uM doxorubicin), the differential viability (reversal) is 12.9% (inactive). Further, the values for the inhibition in assay [7], in assay [8] and in assay [14] were -1.95% (inactive), -7% (inactive) and 1.6% (inactive), respectively. Besides, the values for the growth inhibition in [9] and in assay [10] were -8.49% (inactive) and -11.6% (inactive), respectively. In addition, the viability increase in assay [11] is 3.01% (inactive). Besides, the RAM network inhibition in assay [15] is -0.26% (inactive).
In the case of `COc1ccccc1N1CCN(C(=O)N2CCOCC2)CC1`, the viability in [1] was 107%; in assay [3], 107% (inactive); in [4] it was 86.9% (inactive); in [5], 73.8% (inactive); in [6] (setting [16]), 82.9%; in assay [6] (setting [17]) it was 73.8%. Further, the viability is 95.9% (inactive) in assay [12] and 96.8% (inactive) in assay [13]. In addition, in assay [2], the Her2 level is 87% (inactive). For the same compound, in assay [6] (H69AR cells + 2 uM doxorubicin), the differential viability (reversal) is -9.12% (inactive). Besides, the inhibition in [7] is -1.95% (inactive); in assay [8], -5.57% (inactive); in assay [14] it was 1.06% (inactive). The growth inhibition is -17.3% (inactive) in [9] and -6.65% (inactive) in assay [10]. The viability increase in assay [11] is -1.74% (inactive). For the same compound, the RAM network inhibition in assay [15] was 0.62% (inactive).
For the compound `CCOC(=O)C1CCCN(C(=O)c2cn(C)c(=O)c3cc(OC)c(OC)cc23)C1` (stereo not given), the viability in [1] was 96.5%; in [3], 96.5% (inactive); in [4], 94.2% (inactive); in assay [5], 91% (inactive); in assay [6] (setting [16]), 101%; in assay [6] (setting [17]), 91%. Further, the figures for the viability in assay [12] and in assay [13] were 97% (inactive) and 90.7% (inactive), respectively. In addition, in [2], the Her2 level was 99.5% (inactive). For the same compound, the differential viability (reversal) in assay [6] (H69AR cells + 2 uM doxorubicin) is -9.49% (inactive). The inhibition in [7] was -3.38% (inactive); in [8], 4.43% (inactive); in assay [14], 1.17% (inactive). In addition, the growth inhibition in [9] is -11.5% (inactive); in assay [10], -4.87% (inactive). Moreover, in [11], the viability increase was -3.62% (inactive). Besides, the RAM network inhibition in assay [15] was 1.13% (inactive).
